According to PubChem BioAssay (NCI):
Compounds without any hit were thinned out: in the full panel of roughly 83,000, 20% have a hit.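 Interpretation: 100, growth as untreated; towards 0, rising growth inhibition; 0, no net growth; 0 to -100, cell death. Compounds scoring below 10 were considered active.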 The source made the active and inactive calls.

system: PC-3 prostate; test: NCI-60 one-dose screen, 48 h (100 = growth as untreated, 0 = no growth, -100 = all killed); conditions: 10 µM unless noted

**Q.** With `CC(C)OC1=C(Cl)C(=O)c2ccccc2C1=O` as the compound, how does the growth read?
**A.** 69.1% (inactive)

**Q.** How did the growth turn out when `CS(=O)(=O)Nc1cccc(C(=O)NCc2ccc(N3CCOCC3)cc2)c1` was run?
**A.** 104% (inactive)

**Q.** `COc1ccc(S(=O)(=O)ON=C2C=C(C)C(=O)C(C)=C2)cc1` was tested. Which growth did it give?
**A.** 86% (inactive)

**Q.** How did the growth turn out when `CCOC(=O)c1c(Cl)c2c(n1Cc1cc(OC)cc(OC)c1)-c1oncc1CCC2` was run?
**A.** 23.4% (inactive)

**Q.** For `NC(=S)N/N=C1\c2ccccc2-c2c(F)c(F)c(F)c(F)c21`, which growth is on record?
**A.** 80.3% (inactive)

**Q.** How did the growth turn out when `COCCOC1=C(Cl)C(=O)c2ccccc2C1=O` was run?
**A.** 18.7% (inactive)

**Q.** With `O=C1C(OCCOc2ccccc2)=C(OCCOc2ccccc2)C(=O)c2ccccc21` as the compound, how does the growth read?
**A.** 44.4% (inactive)

**Q.** For `N#Cc1c(O)c2c(c(O)c1C#N)C(=O)c1ccccc1C2=O`, which growth is on record?
**A.** 14.3% (inactive)

**Q.** For `COc1cc(/C=C/C(=O)CC(=O)/C=C/c2cc(Br)c(OC)c(OC)c2)cc(Br)c1OC`, which growth is on record?
**A.** 105% (inactive)

**Q.** For `CCN1CCN(c2ccc(Nc3ncc4ccc5ncn(C(C)C)c5c4n3)nc2)CC1`, which growth is on record?
**A.** 7.15% (active)

**Q.** Which growth does the source give for `Nc1nc2c(s1)CCc1c-2c(Br)n(Cc2ccccc2)c1Br` here?
**A.** 89.1% (inactive)

**Q.** `O=c1onc(-c2ccccc2)c2ccccc12` was tested. Which growth did it give?
**A.** 102% (inactive)

**Q.** For `CCCCCn1c(=N)n(CC(O)COc2cccc(C)c2)c2ccccc21` (stereo unspecified), which growth is on record?
**A.** 7.46% (active)

**Q.** With `COc1ccc(-c2nn(-c3ccc(NC(=O)c4ccc(Cl)c(Cl)c4)cc3)cc2-c2ccncc2)cc1Cl` as the compound, how does the growth read?
**A.** 26.7% (inactive)

**Q.** With `CCC(C)Oc1cc(/C=N/NC(=O)c2cnn3c2NC(c2ccccc2)C3)ccc1OC` (stereo unspecified) as the compound, how does the growth read?
**A.** 25.3% (inactive)

**Q.** How did the growth turn out when `COc1cccc(OC)c1OC(=O)c1ccccc1` was run?
**A.** 106% (inactive)

**Q.** How did the growth turn out when `C=C[C@H]1C[C@@H]2C[C@@H]3[C@H]4C/C=C\C(=O)NCCCC5NC(=O)C(=C(O)/C=C/[C@@H]4CC(=O)[C@H]3[C@@H]2[C@H]1C)C5=O` (stereo partly specified) was run?
**A.** -82.5% (active)

**Q.** `Cc1nc2ccc(Cl)cc2n1C` was tested. Which growth did it give?
**A.** 101% (inactive)

**Q.** Which growth does the source give for `C=C1CC[C@@H]2[C@@](C)(CCC[C@]2(C)C(=O)O)[C@@H]1CC[C@H](CO)CCO` here?
**A.** 99.7% (inactive)

**Q.** For `Fc1c[c-]c(-c2ccccn2)c(F)c1.Fc1c[c-]c(-c2ccccn2)c(F)c1.[Cl][Pt+].[Cl][Pt+].c1ccc([PH+](C[PH+](c2ccccc2)c2ccccc2)c2ccccc2)cc1`, which growth is on record?
**A.** 14.9% (inactive)

**Q.** How did the growth turn out when `O=C(NCc1cccnc1)c1ccc([N+](=O)[O-])o1` was run?
**A.** 24.5% (inactive)

**Q.** `COc1ccc(NS(=O)(=O)c2ccc(-c3cnc(C4CC4)o3)cc2)cc1` was tested. Which growth did it give?
**A.** 67% (inactive)

**Q.** With `NC1=NC(c2ccccc2OS(=O)(=O)c2ccc(Br)cc2)n2c(nc3ccccc32)N1` (stereo unspecified) as the compound, how does the growth read?
**A.** 80.1% (inactive)

**Q.** Which growth does the source give for `O=C(Nc1ccccc1)Oc1cccc2cccnc12` here?
**A.** 70.1% (inactive)

**Q.** Which growth does the source give for `CCC12CCC3c4ccc(O)cc4CCC3C1CC(O)C2O` (stereo unspecified) here?
**A.** 85.5% (inactive)

**Q.** For `Cc1ccc(S(=O)(=O)N2CCc3ccc(O)c4c3C2Cc2ccc3c(c2-4)OCO3)cc1` (stereo unspecified), which growth is on record?
**A.** 26.8% (inactive)

**Q.** With `COC(=O)c1c2c(c(C)[n+]([O-])c1C)C(=O)C=C(NCc1cccc(OC)c1)C2=O` as the compound, how does the growth read?
**A.** -2.04% (active)

**Q.** For `O=C(c1cnn2c1NC(c1ccc(F)cc1)C2)N1CCCCC1` (stereo unspecified), which growth is on record?
**A.** 96.9% (inactive)

**Q.** With `O=C1NC(=O)C2(CCCC2C(=O)O)N1` (stereo unspecified) as the compound, how does the growth read?
**A.** 92.6% (inactive)

**Q.** For `CON=C1C[C@]2(C[C@@H]3C[C@@H](C/C=C(\C)C[C@@H](C)/C=C/C=C4\CO[C@@H]5[C@H](O)C(C)=C[C@@H](C(=O)O3)[C@]45O)O2)O[C@H](/C(C)=C/C(C)C)[C@H]1C`, which growth is on record?
**A.** 13.5% (inactive)

**Q.** Which growth does the source give for `COc1cc(/C=C/C(=O)C(=Cc2ccc(F)c(F)c2)C(=O)/C=C/c2ccc(O)c(OC)c2)ccc1O` here?
**A.** 30.7% (inactive)

**Q.** `CCOC(=O)c1[nH]c2cc(Cl)ccc2c1[C@@H](C(=O)NC(C)(C)C)N(CC)C(=O)CCCCC#Cc1cccc2c1CN(C1CCC(=O)NC1=O)C2=O` (stereo partly specified) was tested. Which growth did it give?
**A.** 11.7% (inactive)

**Q.** Which growth does the source give for `O=C1/C(=C/c2ccccc2F)CNC/C1=C\c1ccccc1F` here?
**A.** 4.63% (active)

**Q.** How did the growth turn out when `COc1cc(C2C3=C(COC3=O)N(CCO)c3cc4c(cc32)OCO4)cc(OC)c1O` (stereo unspecified) was run?
**A.** 29.5% (inactive)

**Q.** `CCCCCCCC/C=C\CCCCCCCCOc1cccc(CC(=O)NCC[N+]2(C)CCOCC2)c1` was tested. Which growth did it give?
**A.** 33.3% (inactive)

**Q.** Which growth does the source give for `COc1ccccc1CNCCCCCCCCCCCCN1C(=O)c2ccc3c4c(ccc(c24)C1=O)C(=O)N(CCCCCCCCCCCCNCc1ccccc1OC)C3=O` here?
**A.** 27.7% (inactive)

**Q.** Which growth does the source give for `CC(C)NCC(O)COc1ccc(CCOCC2CC2)cc1` (stereo unspecified) here?
**A.** 80% (inactive)

**Q.** With `Clc1ccc(C2=NN(c3ccccc3)[C@H](c3cn(-c4ccccc4)nc3-c3ccccc3)C2)cc1` as the compound, how does the growth read?
**A.** 93.9% (inactive)

system: SK-MEL-5 melanoma; test: as above; conditions: 10 µM unless noted

**Q.** With `CC(C)OC1=C(Cl)C(=O)c2ccccc2C1=O` as the compound, how does the growth read?
**A.** 96.8% (inactive)

**Q.** `CS(=O)(=O)Nc1cccc(C(=O)NCc2ccc(N3CCOCC3)cc2)c1` was tested. Which growth did it give?
**A.** 98.9% (inactive)

**Q.** With `COc1ccc(S(=O)(=O)ON=C2C=C(C)C(=O)C(C)=C2)cc1` as the compound, how does the growth read?
**A.** 98.2% (inactive)

**Q.** How did the growth turn out when `CCOC(=O)c1c(Cl)c2c(n1Cc1cc(OC)cc(OC)c1)-c1oncc1CCC2` was run?
**A.** 17.7% (inactive)

**Q.** With `NC(=S)N/N=C1\c2ccccc2-c2c(F)c(F)c(F)c(F)c21` as the compound, how does the growth read?
**A.** 102% (inactive)

**Q.** Which growth does the source give for `COCCOC1=C(Cl)C(=O)c2ccccc2C1=O` here?
**A.** -7.27% (active)

**Q.** Which growth does the source give for `O=C1C(OCCOc2ccccc2)=C(OCCOc2ccccc2)C(=O)c2ccccc21` here?
**A.** 13.6% (inactive)

**Q.** For `N#Cc1c(O)c2c(c(O)c1C#N)C(=O)c1ccccc1C2=O`, which growth is on record?
**A.** -73.1% (active)

**Q.** Which growth does the source give for `COc1cc(/C=C/C(=O)CC(=O)/C=C/c2cc(Br)c(OC)c(OC)c2)cc(Br)c1OC` here?
**A.** 108% (inactive)

**Q.** Which growth does the source give for `CCN1CCN(c2ccc(Nc3ncc4ccc5ncn(C(C)C)c5c4n3)nc2)CC1` here?
**A.** -8.75% (active)

**Q.** Which growth does the source give for `Nc1nc2c(s1)CCc1c-2c(Br)n(Cc2ccccc2)c1Br` here?
**A.** 89.3% (inactive)

**Q.** How did the growth turn out when `O=c1onc(-c2ccccc2)c2ccccc12` was run?
**A.** 103% (inactive)

**Q.** Which growth does the source give for `CCCCCn1c(=N)n(CC(O)COc2cccc(C)c2)c2ccccc21` (stereo unspecified) here?
**A.** -73.3% (active)

**Q.** `COc1ccc(-c2nn(-c3ccc(NC(=O)c4ccc(Cl)c(Cl)c4)cc3)cc2-c2ccncc2)cc1Cl` was tested. Which growth did it give?
**A.** 5.09% (active)

**Q.** For `CCC(C)Oc1cc(/C=N/NC(=O)c2cnn3c2NC(c2ccccc2)C3)ccc1OC` (stereo unspecified), which growth is on record?
**A.** 21.2% (inactive)

**Q.** `COc1cccc(OC)c1OC(=O)c1ccccc1` was tested. Which growth did it give?
**A.** 96% (inactive)

**Q.** For `C=C[C@H]1C[C@@H]2C[C@@H]3[C@H]4C/C=C\C(=O)NCCCC5NC(=O)C(=C(O)/C=C/[C@@H]4CC(=O)[C@H]3[C@@H]2[C@H]1C)C5=O` (stereo partly specified), which growth is on record?
**A.** -95.3% (active)

**Q.** `Cc1nc2ccc(Cl)cc2n1C` was tested. Which growth did it give?
**A.** 99.6% (inactive)

**Q.** For `C=C1CC[C@@H]2[C@@](C)(CCC[C@]2(C)C(=O)O)[C@@H]1CC[C@H](CO)CCO`, which growth is on record?
**A.** 112% (inactive)

**Q.** With `Fc1c[c-]c(-c2ccccn2)c(F)c1.Fc1c[c-]c(-c2ccccn2)c(F)c1.[Cl][Pt+].[Cl][Pt+].c1ccc([PH+](C[PH+](c2ccccc2)c2ccccc2)c2ccccc2)cc1` as the compound, how does the growth read?
**A.** -70.8% (active)

**Q.** With `O=C(NCc1cccnc1)c1ccc([N+](=O)[O-])o1` as the compound, how does the growth read?
**A.** 4.47% (active)

**Q.** Which growth does the source give for `COc1ccc(NS(=O)(=O)c2ccc(-c3cnc(C4CC4)o3)cc2)cc1` here?
**A.** 51.3% (inactive)

**Q.** For `NC1=NC(c2ccccc2OS(=O)(=O)c2ccc(Br)cc2)n2c(nc3ccccc32)N1` (stereo unspecified), which growth is on record?
**A.** 91% (inactive)

**Q.** Which growth does the source give for `O=C(Nc1ccccc1)Oc1cccc2cccnc12` here?
**A.** 96.9% (inactive)

**Q.** For `CCC12CCC3c4ccc(O)cc4CCC3C1CC(O)C2O` (stereo unspecified), which growth is on record?
**A.** 63.4% (inactive)

**Q.** Which growth does the source give for `Cc1ccc(S(=O)(=O)N2CCc3ccc(O)c4c3C2Cc2ccc3c(c2-4)OCO3)cc1` (stereo unspecified) here?
**A.** 25.9% (inactive)

**Q.** `COC(=O)c1c2c(c(C)[n+]([O-])c1C)C(=O)C=C(NCc1cccc(OC)c1)C2=O` was tested. Which growth did it give?
**A.** -97.2% (active)

**Q.** How did the growth turn out when `O=C(c1cnn2c1NC(c1ccc(F)cc1)C2)N1CCCCC1` (stereo unspecified) was run?
**A.** 97.8% (inactive)

**Q.** `O=C1NC(=O)C2(CCCC2C(=O)O)N1` (stereo unspecified) was tested. Which growth did it give?
**A.** 110% (inactive)

**Q.** For `CON=C1C[C@]2(C[C@@H]3C[C@@H](C/C=C(\C)C[C@@H](C)/C=C/C=C4\CO[C@@H]5[C@H](O)C(C)=C[C@@H](C(=O)O3)[C@]45O)O2)O[C@H](/C(C)=C/C(C)C)[C@H]1C`, which growth is on record?
**A.** 65.1% (inactive)

**Q.** `COc1cc(/C=C/C(=O)C(=Cc2ccc(F)c(F)c2)C(=O)/C=C/c2ccc(O)c(OC)c2)ccc1O` was tested. Which growth did it give?
**A.** 40.9% (inactive)

**Q.** Which growth does the source give for `CCOC(=O)c1[nH]c2cc(Cl)ccc2c1[C@@H](C(=O)NC(C)(C)C)N(CC)C(=O)CCCCC#Cc1cccc2c1CN(C1CCC(=O)NC1=O)C2=O` (stereo partly specified) here?
**A.** -53.4% (active)

**Q.** `O=C1/C(=C/c2ccccc2F)CNC/C1=C\c1ccccc1F` was tested. Which growth did it give?
**A.** -88.4% (active)

**Q.** How did the growth turn out when `COc1cc(C2C3=C(COC3=O)N(CCO)c3cc4c(cc32)OCO4)cc(OC)c1O` (stereo unspecified) was run?
**A.** 29.3% (inactive)

**Q.** How did the growth turn out when `CCCCCCCC/C=C\CCCCCCCCOc1cccc(CC(=O)NCC[N+]2(C)CCOCC2)c1` was run?
**A.** 99.8% (inactive)

**Q.** `COc1ccccc1CNCCCCCCCCCCCCN1C(=O)c2ccc3c4c(ccc(c24)C1=O)C(=O)N(CCCCCCCCCCCCNCc1ccccc1OC)C3=O` was tested. Which growth did it give?
**A.** 78.4% (inactive)

**Q.** With `CC(C)NCC(O)COc1ccc(CCOCC2CC2)cc1` (stereo unspecified) as the compound, how does the growth read?
**A.** 95% (inactive)

**Q.** With `Clc1ccc(C2=NN(c3ccccc3)[C@H](c3cn(-c4ccccc4)nc3-c3ccccc3)C2)cc1` as the compound, how does the growth read?
**A.** 114% (inactive)
